The source of these data is PubChem BioAssay (NCI).

“And” between values parts separate entries of the source, which are not always exact repeats. Equal values may be shown once. About 83,000 compounds went through this panel and 20% of them were active in at least one assay; those are over-represented in the sample as a whole.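 Method: cells in 96-well plates; compound added at one concentration; 48 h incubation; percent growth measured; values under 10 scored active.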 A number with no mark means an inactive call. The source made the active and inactive calls.

What all share (assay): NCI-60 one-dose screen, 48 h (100 = growth as untreated, 0 = no growth, -100 = all killed)
What all share (settings): 10 µM unless noted

For test [1], the system named is SR leukemia.
Test [2] has as its system RPMI-8226 leukemia.
Test [3] deals with OVCAR-8 ovarian.
The subject of test [4] is OVCAR-5 ovarian.
The test system of test [5] is OVCAR-4 ovarian.
Test [6] relates to SK-OV-3 ovarian.
For test [7], the system named is IGROV1 ovarian.
The test system of test [8] is OVCAR-3 ovarian.
Test [9] has as its system HS 578T breast.
Test [10] deals with NCI/ADR-RES ovarian.
For test [11], the system named is T-47D breast.
For test [12], the system named is BT-549 breast.
For test [13], the system named is MDA-MB-435 melanoma.
Test [14] relates to MCF7 breast.
The test system of test [15] is HCT-116 colon.
Test [16] relates to HCC-2998 colon.
Test [17] concerns KM12 colon.
In test [18] the test system is MOLT-4 leukemia.
Test [19] has as its system SW-620 colon.

With `COc1ccc(O)c2c(=O)c3c(OC)cc4c(c3oc12)[C@@H]1C=CO[C@@H]1O4`, the growth in test [1] was -6.56% (active); in [2], 63.5%; in test [3] it was 50.6%; in test [4] it was 55.2%; in [5], 40.8%; in test [6], 35.6%. Besides, the growth was 16.3% in test [7]; 52% in test [8]; 114% in test [9]; 41.6% in test [10]; 5.73% (active) in [11]; 17.8% in test [12]. In addition, the growth in test [13] is 37.3%; in [14], -0.498% (active); in test [15], 52.2%; in [16] it was -51.7% (active); in test [17] it was 12.5%.

In the case of `COc1ccc(N)cc1N`, the growth in test [18] was 163%; in test [2] it was 90.1%; in test [4], 98.5%; in test [6], 100%; in test [9], 108%; in test [10], 106%. In addition, the growth in test [11] was 96.1%; in test [12], 112%; in test [13], 122%; in [19], 107%; in test [14], 94.8%; in [15], 108%. Also, the growth in [17] was 99.7%.

For `COC(=O)CCP(CCC(=O)OC)c1ccccc1`, the growth in [18] was 113%; in [1], 106%; in test [2], 113%; in [3], 105%; in test [5], 103%; in test [6], 101%. Besides, the growth in test [7] is 110%; in test [8] it was 107%; in [9], 114%; in [10] it was 106%; in test [11], 112%; in test [13], 97.2%. Besides, the growth in [19] was 105%; in [14], 97.6%; in [15], 97.6%; in test [16] it was 104%; in test [17], 111%.

On to `COc1cc2c(cc1OC)-c1c3c(cc4c1[C@@H](C2)N(C)CC4)OCO3`, for which the growth in test [18] is 11.9%; in test [1] it was 17.2%; in test [2] it was 23.9%; in test [4], 42.5%; in test [5] it was 44.2%; in [6], 66.5%. Also, the growth is 76.1% in test [8]; 80.4% in test [9]; 43.5% in test [10]; 57.4% in test [11]; 55.8% in test [12]; 51.8% in test [13]. Moreover, the growth in test [19] was 35.1%; in [14] it was 22.9%; in test [15], 16.1%; in test [16], -3.7% (active); in test [17], 41.4%.

For the molecule `N#CC(C#N)=Cc1cccc(F)c1`, the growth in test [18] is 97.9%; in test [2], 103%; in test [3], 107%; in test [4], 98.4%; in [5], 110%; in test [6], 105%. Further, the growth is 112% in test [7]; 109% in test [8]; 101% in test [9]; 107% in test [10]; 105% in test [11]; 111% in test [12]. In addition, the growth was 107% in test [13]; 109% in test [19]; 101% in test [14]; 108% in test [15]; 110% in test [16]; 108% in [17].

Take `COC[C@H]1OC(=O)c2coc3c2[C@@]1(C)C1=C(C3=O)[C@@H]2CCC(=O)[C@@]2(C)C[C@H]1OC(C)=O`: the growth was 42.2% in [18]; 12.1% in [1]; 58.8% in test [2]; -41.3% (active) in [4]; 53.2% in test [5]; 39.9% in test [6]. In addition, the growth in test [7] is -28% (active); in [8], 41.7%; in [10], 52.5%; in [11], -2.63% (active); in test [12] it was 26.3%; in test [13], 60.3%. Further, the growth in test [19] was 53.4%; in test [14] it was 21.5%; in test [15] it was 45.7%; in [17] it was 51.2%.

On to `CC(C)c1cccc(C(C)C)c1O`, for which the growth in test [18] was 84% and 115%; in test [2], 101% and 100%; in [3], 102%; in test [4] it was 106% and 112%; in test [5], 107% and 95.3%; in test [6] it was 113% and 96.9%. The growth is 107% in test [7]; 108% and 106% in test [10]; 95% and 93.2% in test [11]; 104% and 97.8% in test [12]; 104% and 100% in test [13]; 106% and 112% in test [19]. In addition, the growth was 91.1% in [14]; 101% and 95.8% in test [15]; 111% and 105% in test [17].

`CCN1C(=O)CC(=O)N(CC)C1=S`: the growth in [1] was 101%; in test [2] it was 104%; in [3], 109%; in test [4] it was 85.7%; in test [5] it was 89.9%; in test [6] it was 99.7%. Also, the growth was 98.5% in test [7]; 112% in [8]; 102% in [9]; 73.9% in [10]; 98.1% in [11]; 94.5% in [12]. For the same molecule, the growth in test [13] is 105%; in [14], 100%; in test [15] it was 93.8%; in test [17], 106%.

For the molecule `Nc1nc(=S)nc(N)[nH]1`, the growth in test [18] is 90.4%; in test [1], 71.3%; in test [3], 104%; in [4], 89.1%; in test [6], 102%; in test [7], 87.6%. In addition, the growth was 95.6% in test [10]; 94.5% in test [11]; 77.8% in test [12]; 105% in [13]; 101% in test [19]; 96.5% in test [14]. In addition, the growth in test [15] is 89.1%; in [16] it was 92.1%; in [17] it was 112%.

In the case of `CC(Oc1ccc(-c2ccccc2)cc1)C(=O)O` (stereo not given), the growth in test [1] was 106%; in test [2], 101%; in test [3] it was 103%; in [4] it was 108%; in test [5], 101%; in test [6], 105%. Also, the growth in [7] is 103%; in test [8], 111%; in test [9], 110%; in test [10], 104%; in test [11], 98.4%; in test [12], 106%. For the same molecule, the growth was 102% in [13]; 102% in [19]; 103% in [14]; 98.5% in test [15]; 107% in [17].

For `O=C(O)C(F)F`, the growth in test [1] was 109%; in [2] it was 114%; in [3] it was 105%; in test [4], 106%; in test [5], 112%; in [6], 98.5%. In addition, the growth in [7] was 114%; in [8], 115%; in [9] it was 96.2%; in test [10], 113%; in test [11], 96.6%; in [12], 117%. For the same molecule, the growth in test [13] was 102%; in [14], 97.1%; in test [15] it was 107%; in test [16], 123%; in [17], 103%.

In the case of `CCC1CCC(=O)O1` (stereo not given), the growth is 98.3% and 116% in [18]; 104% and 114% in test [2]; 109% and 118% in [3]; 106% and 111% in test [4]; 96.6% and 112% in test [5]; 95.2% and 119% in test [6]. Also, the growth was 105% and 110% in [7]; 108% and 110% in [8]; 106% and 108% in test [9]; 112% and 124% in [10]; 93.5% and 118% in test [11]; 116% and 129% in test [12]. Further, the growth in test [13] was 109%; in [14] it was 90.5% and 105%; in [15] it was 106% and 107%; in test [16], 109%; in test [17], 99.7% and 108%.

With `COc1ccc(N)cc1OC`, the growth in test [18] was 112%; in test [2], 104%; in test [3], 115%; in test [4] it was 104%; in [6], 113%; in [7], 107%. Moreover, the growth was 108% in [8]; 107% in test [10]; 100% in [11]; 99.8% in test [12]; 103% in test [13]; 109% in test [19]. For the same molecule, the growth in test [14] was 102%; in [15] it was 103%; in [16], 111%; in [17] it was 100%.

With `CC1OC(=O)C(C(C)C)NC(=O)C(C(C)C)OC(=O)C(C(C)C)NC(=O)C(C)OC(=O)C(C(C)C)NC(=O)C(C(C)C)OC(=O)C(C(C)C)NC(=O)C(C)OC(=O)C(C(C)C)NC(=O)C(C(C)C)OC(=O)C(C(C)C)NC1=O` (stereo not given), the growth was -26.4% (active) in test [18]; -14.6% (active) in [1]; -23.2% (active) in [2]; -39.6% (active) in test [4]; -17% (active) in test [5]; -13.3% (active) in test [6]. In addition, the growth is -25% (active) in test [7]; -18.9% (active) in [8]; -63.9% (active) in test [9]; 0.571% (active) in test [10]; -15.2% (active) in test [11]; -42.5% (active) in [12]. Further, the growth in [13] was 3.94% (active); in [19], 3.61% (active); in [14], -31.7% (active); in test [15], -69% (active); in test [17], 0.9% (active).

Regarding `CN(C)c1ccc([N+](=O)[O-])c([N+](=O)[O-])c1`, the growth is 78.3% in test [1]; 106% and 103% in test [2]; 104% and 96.3% in test [3]; 113% and 101% in [4]; 101% in test [5]; 108% and 112% in test [6]. Further, the growth in [7] is 112% and 107%; in [8], 119% and 125%; in test [9] it was 96.4% and 103%; in [10] it was 104% and 97.9%; in test [11], 105% and 97.2%; in test [12] it was 90.5% and 105%. The growth in [13] is 99% and 97.1%; in test [19], 101% and 111%; in test [14] it was 83.6% and 91%; in test [15], 98.2% and 102%; in test [16] it was 96.6% and 107%; in test [17], 109% and 112%.

Turning to `Oc1ccc(O)c(Cl)c1`, the growth is 70.4% and 94.5% in test [1]; 28.5% and 91.1% in [2]; 90.4% and 102% in test [3]; 112% and 113% in [4]; 107% and 104% in [5]; 108% and 105% in [6]. Moreover, the growth was 107% and 108% in test [7]; 79.6% and 97.8% in test [8]; 93.5% and 97.7% in test [9]; 102% and 97.3% in test [10]; 89.1% in [11]; 66.3% and 96.1% in test [12]. The growth was 102% and 109% in [13]; 86% and 96.7% in test [14]; 102% and 109% in test [15]; 110% and 88.1% in test [16]; 100% and 102% in [17].

Consider `O=C1NC(=O)C(=C/C=C/c2ccccc2)C(=O)N1`, for which the growth in test [18] is 4.09% (active); in test [2], -20.4% (active); in [3] it was -3.62% (active); in [4], 37%; in test [5], 26.8%; in test [6] it was 62.9%. Further, the growth in [7] was 7.61% (active); in [8], 11.8%; in [10], -29.1% (active); in test [11], 32.2%; in [12] it was 36.6%; in test [13], 3.9% (active). Further, the growth in test [19] was -76.4% (active); in test [14], 14.2%; in test [15], -78.5% (active); in test [16] it was 62.1%; in test [17], -40.1% (active).
